LASV entry inh – qHTS for Inhibitors of binding or entry into cells for Lassa Virus | Lassa virus pseudotype entry inhibition, cell reporter | Potency, µM (highest dose often 37.9 µM), without a hit: at the highest dose activity change, negative = inhibition, actives largely listed as inhibitors | 1.2% of 300,000 active | AID 540256, 2011; calls by dose curve; tested in HEK293 cells; also: potency is read from the fitted curve at half-maximal effect; nearly all actives have a fitted effect of over 50% in size
Vaccinia Venus – qHTS for Stage-Specific Inhibitors of Vaccinia Orthopoxvirus: Venus Reporter Primary qHTS; Vaccinia virus Venus reporter expression, fluorescence; Potency, µM (doses to about 36.5 µM), inactives show top-dose activity change, negative = inhibition, hits mostly inhibitors; 0.46% of 330,000 active; AID 720580, 2013; calls by dose curve; tested in A549 cells; also: potency is read from the fitted curve at half-maximal effect; nearly all actives have a fitted effect of over 30% in size
VACV mCherry inh – qHTS for Stage-Specific Inhibitors of Vaccinia Orthopoxvirus: mCherry Reporter Primary qHTS | 0.63% of 310,000 active | Potency, µM (top dose mostly 36.5 µM), inactives show at the highest dose activity change, negative = inhibition, usual class: inhibitors | Vaccinia virus mCherry reporter infection, fluorescence; calls by dose curve; tested in A549 cells; also: potency is read from the fitted curve at half-maximal effect; nearly all actives have a fitted effect of over 35% in size
HCMV antiviral – qHTS Assay for inhibitors of the human cytomegalovirus (HCMV). AID 1259415, 2018. activity change, negative = inhibition, % at 57.5 µM. HFF cells, HCMV-luciferase reporter, 72 h; active compounds read low. 4.5% of 410,000 active; in the data active = activity change below about -60%; inconclusive = no clear call, values can overlap the other calls; inactive = above about -39%
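Human foreskin fibroblasts infected with luciferase-reporter HCMV at MOI 1 PFU/cell, compounds at two doses. Luciferase measured 72 h post infection; normalized to buffer-only basal and Salinomycin (10uM) controls.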
MARV entry inh – qHTS for inhibitors of binding or entry into cells for Marburg Virus; Marburg virus pseudotyped entry inhibition, cell reporter; Potency, µM (titrated, usually from 37.8 µM), for the others: at the top dose activity change, negative = inhibition, most hits filed as inhibitors; 1.8% of 300,000 active; AID 540276, 2011; calls by dose curve; tested in HEK293 cells; also: potency is read from the fitted curve at half-maximal effect
HCV inhibitor – qHTS Assay for Inhibitors of Hepatitis C Virus (HCV); Huh7.5.1 HCVcc-Cre infection, luciferase reporter, 44 h; Potency, µM (highest dose often 41.8 µM), for the others: top-dose activity change, negative = inhibition, hits mostly inhibitors; 3.4% of 340,000 active; AID 651820, 2012; active = well fitted inhibition curve with a large enough effect; inconclusive = small, poorly fitted or top-dose-only effect, or another doubt; inactive = no such curve, though single readings can be large or run the other way; also: potency is read from the fitted curve at half-maximal effect
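Compounds are dispensed onto cells plated 4 h earlier at 1,000 per well, with HCVcc-Cre virus (about 0.5 moi) added next. Following 44 h of culture, luminescent signal is measured for 15 sec after 15 min with substrate at room temperature.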
* hit, by the source's call; i = inactive; ? = inconclusive; / = not tested or not shown; ! = a repeat was not active; [ ] = dose if it differs, or a comment. This is a sample that favours compounds with a hit; in the whole collection about 7.8% have one here. % is scaled to controls: 0 for no effect and ±100 for the full control effect.

SMILES	LASV entry inh	Vaccinia Venus	VACV mCherry inh	HCMV antiviral	MARV entry inh	HCV inhibitor
C=CCN1C(=O)CC[C@@]23C1=NC(C(=O)OC)=C(C(=O)OC)[C@@H]2N(CC#CC)c1ccccc13	/	/	/	/	-20.0%[14.2 µM]	/
S=C(NCCCc1ccccc1)Nc1ccccc1	-20.3%[46.1 µM]	-14.5%	-13.4%	-39.5	7.1%[46.1 µM]	-7.5%
Cc1oc(-c2ccccc2NC(=O)C2CCC2)nc1CNC(=O)c1ccccn1	/	-0.6%	-4.5%	/	/	/
c1cnc(N2CCN(Cc3c[nH]c4ccccc34)CC2)nc1	-5.3%	12.6µM*	/	-4.6	?	-5.6%
Cc1c(C(C)C)c(=O)n(-c2ccc(S(=O)(=O)NC3CCCCC3)cc2)n1C	?	-9.0%	i	-89.3*	?	5.01µM*
Cc1cc(Nc2ccc(Cl)cc2)n2cnnc2n1	?	-10.1%	-18.6%	2.7	-0.2%[46.1 µM]	/
COc1ccc(-n2c(C)c3c(C)nnc(C)c3c2C)cc1OC	/	-26.3%	?	-60.2*	/	/
Cc1cc(C(=O)Nc2nc(C)c(C(=O)N(C)C)s2)ccc1[N+](=O)[O-]	10µM*	-3.9%	-16.5%	-36.3	?	16.3%
CCCC(C)C1(CC)C(=O)NC(=Nc2ccc(OC)cc2)NC1=O (stereo not drawn)	18.4%	-15.9%	-7.3%	-60.1*	2.1%	?
Cc1ccc(CNC(=O)c2nn(-c3ccc(Cl)cc3)nc2CO)cc1	?	0.0%	3.2%	10.2	-4.7%[46.1 µM]	/
CCC1CCc2sc(C(=O)NCc3ccccn3)cc2C1 (stereo not drawn)	8.7%[46.1 µM]	-0.3%	i	16.7	?	-9.2%
CCCOc1ccc(CSCCNC(=S)Nc2ccccc2)cc1	?	-23.4%	i	-37.3	?	?
CCCCCCN1C[C@H](O)[C@@H](n2cc(-c3ccc(F)cc3)nn2)C[C@@H]1c1ccc(Cl)cc1	/	?	?	2.1	/	/
O=C(Nc1nc2c(Cl)cccc2s1)C1CC1	/	/	/	28.8	/	5.6%
CCOc1ccc(CSCCNC(=S)Nc2ccc(OC)cc2)cc1	/	/	/	-81.3*	/	10µM*
O=S(=O)(Nc1ccc2c(c1)nc1n2CCN(Cc2ccccc2)C1)c1ccccc1	-9.2%	/	/	-96.1*	2.7%	5.62µM*
Cc1ccc(C)c(S(=O)(=O)N2CCCCC2CCNC(=O)C(=O)NCc2cccnc2)c1 (stereo not drawn)	-14.4%	?	-30.2%	-36.0	?	-24.7%
CCCn1c(=O)c(C(=O)NCc2ccccc2Cl)c(O)c2ccccc21	?	-10.6%	i	-37.4	0.7%	12.6µM*
Cc1ccc2c(c1)-c1c(cnc3cc(-c4ccc(F)cc4)nn13)CO2	21.6%[46.1 µM]	-15.0%	-18.9%	-4.6	1.3%[46.1 µM]	/
S=C(NCCSCc1ccc(Cl)cc1)Nc1ccccc1	?	-26.2%	-28.9%	-68.0*	11.8%	-2.4%
Cc1ccccc1OC(=O)CSc1nnc(-c2ccc(F)cc2)o1	6.3%[46.1 µM]	-10.6%	-13.0%	15.5	17.2%[46.1 µM]	/
OCCNC(=S)NCCc1ccccc1	-7.8%	-2.4%	i	?	2.7%	3.8%
CCC(C)(C)NC(=O)c1ccccc1Oc1ccccc1	5.0%[46.1 µM]	-8.8%	i	-75.6*	?	27.5%
COc1ccc(-n2c(C)c(C(C)=O)c(C(C)=O)c2C)cc1OC	-26.1%	-7.4%	-10.7%	3.3	-27.2%	-1.3%
COc1ccc2c(c1)CCCC1(CCCO2)CCCO1 (stereo not drawn)	/	/	/	8.0	/	/
SMILES	LASV entry inh	Vaccinia Venus	VACV mCherry inh	HCMV antiviral	MARV entry inh	HCV inhibitor
COc1cc(NC(=O)Cn2ccn(Cc3ccccc3OC)c(=O)c2=O)cc(OC)c1	-16.6%[46.1 µM]	-0.2%	-3.4%	-31.9	/	/
CCCCCCN1C[C@H](n2cc(C3CC3)nn2)[C@@H](O)C[C@@H]1c1ccccc1	/	11.2µM*	?	-38.0	/	/
Cc1c(Cl)cccc1-n1ncc(C(=O)Nc2ccc(Br)cc2F)c1C1CCNCC1	1.7%[46.1 µM]	-14.6%	-15.1%	?	/	/
O=S(=O)(NCCN1CCOCC1)c1ccc2ccccc2c1	/	/	/	0.0	/	1.8%
Cc1ccc(C)c(S(=O)(=O)N2CCCCC2CCNC(=O)C(=O)NCc2ccccc2)c1 (stereo not drawn)	-29.6%[46.1 µM]	?	?	4.4	?	22.4µM*
CC(C)(CNC(=S)NCCc1ccccc1)CNC(=S)NCCc1ccccc1	?	/	/	-93.4*	?	?
Cc1ccc(-c2nnc(Nc3ccc(Br)cc3)c3ccccc23)cc1S(=O)(=O)N1CCN(C)CC1	11.2µM*	-29.6%	?	-39.8	/	/
c1ccc2c(CNC3CCCCCC3)c[nH]c2c1	-2.0%	/	/	10.5	13µM*	8.3%
CCCCCCN1C[C@@H](n2cc(-c3ccc(F)cc3)nn2)[C@H](O)C[C@@H]1c1ccc(Cl)cc1	/	?	?	-94.7*	/	/
COc1cc(NCCCC(C)N)c2ncccc2c1 (stereo not drawn)	?	?	/	-106.8*	3.55µM*	?
Cc1c(C(=O)NCc2cccs2)oc2ccc(Br)cc12	?	/	/	14.0	7.3µM*	-1.7%
O=C(NCCCCc1ccccc1)c1cccc(NC(=O)c2ccccc2)c1	11.9%[46.1 µM]	-25.9%	-5.0%	-0.3	/	-59.8%
CCC(CC)NC(=O)c1ccccc1Oc1ccccc1	2.9%	21.8%	/	3.7	-28.3%	-8.5%
Cc1ccc(NC(=S)NCCc2ccccc2)nc1	-0.1%[46.1 µM]	-23.7%	-10.6%	-115.0*	-2.6%[46.1 µM]	?
Cc1c(C(=O)Nc2cccc(S(=O)(=O)N3CCOCC3)c2)oc2ccc(Br)cc12	26.1%	-11.9%	i	47.8	?	?
CCOc1ccc2c(c1)OC(c1ccc(C)cc1)(C(F)(F)F)NC2=O (stereo not drawn)	?	?	?	-83.0*	-26.3%	-18.3%
CC(C)CON=C1C[C@@H](O)[C@@H](O)[C@@H]2[C@H]3C(=O)N(C[C@@H]4CCCO4)C(=O)[C@@H]3CC[C@H]12	/	/	/	/	-9.9%[14.2 µM]	/
Cc1onc(-c2ccccc2)c1CNS(=O)(=O)c1cccc(Br)c1	-10.1%	-2.0%[7.34 µM]	-3.1%[7.34 µM]	-73.0*	?	-6.4%
Cc1ccc(-c2nnc(Nc3ccc(F)cc3)c3ccccc23)cc1S(=O)(=O)N1CCN(C)CC1	?	-28.4%	-12.6%	-101.5*	-23.0%[46.1 µM]	/
CSc1ccc(C(=O)N2CCc3c(cnc(C)c3CNC(=O)c3cncs3)C2)cc1	/	-2.5%	-0.4%	/	/	/
COc1ccc(Cl)cc1NC(=O)Cn1c(=O)n(Cc2ccc(F)cc2)c(=O)c2cccnc21	/	-11.2%	-6.9%	2.1	1.6%[46.1 µM]	/
CCCCn1c(=O)c(C(=O)NCc2ccc(Cl)cc2)c(O)c2ccccc21	-25.0%[46.1 µM]	-1.6%	?	3.8	?	?
CCCCN(CC)CCNC(=O)c1cn(C)c(=O)c2c1c1ccccc1n2C	?	3.3%	-7.3%	-62.2*!	-34.9%[46.1 µM]	7.1%
COc1ccccc1-c1nn(CCC(=O)Nc2ccccc2)c2nc(C)cc(C)c12	-27.5%[46.1 µM]	-16.7%	-23.9%	4.7	-0.5%[46.1 µM]	/
Cc1ccc(CNC(=O)Cn2c(=O)cc(C(F)(F)F)c3c(C)nn(C)c32)cc1	-13.3%[46.1 µM]	6.3%	-6.6%	0.3	/	/
O=[N+]([O-])c1cc(S(=O)(=O)NCCN2CCOCC2)ccc1Sc1nnnn1-c1ccccc1	-2.4%	?	?	-89.3*	16.4µM*	?
CCCSc1nsc(SCCC)c1C#N	18.9%	-6.6%	/	3.9	?	19.8%
COc1ccc(NC(=O)Cn2c(=O)n(Cc3ccco3)c(=O)c3oc4ccccc4c32)cc1Cl	3.5%[46.1 µM]	-11.1%	-19.1%	-21.9	/	/

Screens: PubChem, National Center for Advancing Translational Sciences (NCATS)
